# From the supplement of paper PMC6555819
# Experiments:
# Experiment in all cases: PBM binding z-score (relative to random genomic background probes); higher = stronger binding; sequences stand for … in GC…GCGATTGACAGCGTAGAATGAAGG
# [1] = system: RARb homodimer (NR concentration 270 nM)
# Method in brief: (§1)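 Random background probes are the reference for binding z-scores. These scores derive from regression-normalized fluorescence on custom Agilent 4×180K protein-binding microarrays incubated 1 h with ligand-free nuclear receptor dimers. Binding was detected with antibodies against each partner (one per run).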
# [2] = system: RARg:RXRa (NR concentration 270 nM, RXRa partner concentration 90 nM)
# Method in brief: as §1
# [3] = system: RARg homodimer (NR concentration 270 nM)
# Method in brief: as §1
# [4] = system: RXRa DBDmut IVT, anti-RXR (DBD mutation: RXRa K156A/R161A, NR concentration 90 nM)
# Method in brief: as §1
# [5] = system: RXRa homodimer (NR concentration 180 nM)
# Method in brief: as §1
# [6] = system: THRa:RXRa (NR concentration 90 nM, RXRa partner concentration 90 nM)
# Method in brief: as §1
# [7] = system: THRa homodimer (NR concentration 90 nM)
# Method in brief: as §1
# [8] = system: VDR:RXRa (NR concentration 270 nM, RXRa partner concentration 90 nM)
# Method in brief: as §1
# [9] = system: VDR homodimer (NR concentration 270 nM)
# Method in brief: as §1
Sequence,PBM binding z-score [1],PBM binding z-score [2],PBM binding z-score [3],PBM binding z-score [4],PBM binding z-score [5],PBM binding z-score [6],PBM binding z-score [7],PBM binding z-score [8],PBM binding z-score [9]
TAGCCTAGGTCGTGCGGGCCAGTATAGTGTCGGC,0.429,0.705,0.719,-0.774,0.344,0.675,-0.487,0.148,-0.502
ATCGCTAGGTAACAAGTTCAGTGAAAGAGAGGAC,1.42,1.07,0.968,0.533,0.504,1.08,0.174,1.42,2.02
CAAACTAGGTCACAGAGGTCAAATTCCGTGCGTA,5.28,7.51,7.97,3.34,8.2,4.68,3.09,8.11,6.96
TAGCCTCGGTCAGATCGGGCCAGTATACGCTATA,0.82,0.738,1.98,-1.02,-0.0826,2.41,-1.11,-0.637,-1.63
AGAATGAGGTTACCTAAGATCAGGGAAACGCTTG,0.84,2.05,1.65,0.932,2.66,3.93,1.05,1.47,0.305
CGAACTAGGTCATTGGCAGGACAGTGAATAGTAA,2.75,4.52,4.07,2.36,2.52,3.09,0.749,2.07,0.995
ATCTCTAGGTAAAGTTCAGAGAAAGATCGATAGA,2.23,2.13,2.6,1.45,1.42,1.13,-0.103,1.41,2.03
AATACAGGGTCATCGTAGGCCAGAGGACGCACAG,3.8,5.78,5.21,3.64,7.03,4.56,1.75,5.19,3.53
CAGCCTAGGTCAGGGCCAGCATAGGAGGAACGTT,2.41,2.93,3.78,-0.352,1.57,1.95,0.423,0.0584,-0.327
TCAAATAGGTAAAGGTGAAAGTCGAACGATATGA,1.73,1.78,1.49,1.55,2.33,1.32,-0.328,1.17,0.351
GCATATAGGTAATGCAAGGTGAAAGTCCGATTGT,0.843,0.513,0.479,0.239,0.519,4.1,0.825,0.358,-0.0965
CGAACTGGGTCAGAACAGGACAGTGAAGGATGAT,1.53,1.84,2.27,0.00591,1.26,3.55,-0.0909,0.685,0.0814
TCTGCTAGGTCAGTTGGTCAGGTAACGAGCTGCC,2.67,2.55,3.52,0.427,0.908,1.95,0.951,-0.0561,-0.545
AGAACGAGGGCAATGAGTGGATAGCACGGGTGGC,0.709,0.805,1.49,1.05,0.694,0.576,-0.226,1.49,0.818
TCATGTAGGTAAAGGTGAAAGTCGAACGATATGA,1.61,1.69,1.37,0.705,1.91,1.28,0.0244,1.11,0.443
GCATATAGGTAATACAAGGTGAGAGTCCGATTGT,0.849,0.265,0.368,0.552,0.4,3.98,0.807,0.351,0.0557
CCTCCGAGGACAGAAGGTCAGAGCTGTCCGCTTT,3.67,3.52,3.34,0.589,2.37,2.76,1.17,1.36,0.494
TCATATAGGTGAATGCTAGGTGAAAGTCCGATCT,0.945,1.54,0.61,1.39,0.992,2.06,0.5,0.699,-0.483
ACAGACAGTTGAGTGAAGGTAACTCAGCTGGACG,-0.475,0.0376,0.211,-0.165,0.132,0.662,-0.514,-0.356,-0.463
ATGTCTAGGTAAAGATAGTTCAGTGAATGCAAAT,0.94,0.598,0.794,-0.0644,0.151,0.506,-0.0958,0.565,0.431
AGAACGAGGGCAATGAGTAGATAGCACGGGTGGC,0.9,1.33,1.4,1.67,1.14,0.671,-0.3,1.15,0.678
CGTCAAAGTACAACTAAGGTAACGTAAAGCACGC,1.16,1.03,1.21,0.971,0.543,3.77,1.62,0.523,0.523
TGAATGAGGTTATAAGATCAGGGATCGTTGCAAA,-0.0683,1.33,0.782,0.362,2.09,1.68,0.0696,0.956,0.406
CGTCCAAGGTCAAAGGTCAGAGAAGAGATGACGG,5.36,8.94,8.33,3.99,10.6,4.84,2.39,6.75,3.54
CGAAGTAGGTCATCCAGGACAGTGAATACATTGA,3.03,4.24,4.88,2.13,3.36,3.64,1.46,5.12,2.37
CGACCAAGGTCAAAGGTCAGTGAAGAGATGACGG,5.51,8.66,8.05,3.97,10.4,4.71,2.27,6.85,3.83

Sequence,PBM binding z-score [1],PBM binding z-score [2],PBM binding z-score [3],PBM binding z-score [4],PBM binding z-score [5],PBM binding z-score [6],PBM binding z-score [7],PBM binding z-score [8],PBM binding z-score [9]
ACTTACGGGTTAACGAGGTTATAGCACGCGTATA,1.62,2.26,1.43,1.02,3.01,3.09,0.992,6.31,1.96
CAAACTAGGTCACCGGAAGGTCAATGTCCGCATG,5.62,8.18,7.34,2.27,5.58,4.36,2.94,5.36,3.01
ATATGTAGGTTATAGGGTCATTCAGTTTGCGCAT,3.76,4.28,3.26,2.26,4.98,3.83,3.31,5.98,4.34
ACTAGCAGACCAAGGGTCACTCAAGATTAGTCCG,3.58,3.6,3.3,0.335,3.57,2.42,-0.116,2.58,1.2
TCTGCTAGGTCAACGATTGTCAGCTAATCTGCTA,3.06,3.75,4.64,1.16,2.41,2.77,0.845,0.993,-0.274
TCTGCTAGGTCAGTTGGTCCGCTAACGAGCTGCC,2.05,1.98,2.93,0.518,0.727,0.962,-0.188,0.677,-0.485
AATACAGGGTCACTACGCCAGAGTAGGTACGAAT,3.19,5.26,4.83,3.03,5.7,3.5,1.33,4.39,3.21
ACTCGGAAGACAAAGGTCAGAGCTACGCCAGTGA,4.33,4.5,4.21,0.211,4.56,2.57,0.0345,2.63,0.445
CGAACTAGGTGATCCAGGACAGTGAATACATTGA,0.12,0.151,0.467,0.07,0.363,1.38,0.934,0.541,0.0681
GCTCCTAGGTCAACTGATGGTCAGCTAAAGCTCG,3.8,5.76,5.88,2.02,3.77,3.15,1.7,2.29,0.601
CCGACTGAGGCAAGGTTACCATAACGCACAGCCA,1.01,0.557,0.458,0.18,0.97,1.26,0.413,0.0737,0.118
GCTAGGAGGCCATTTGGGTCACTCAATGACGGGC,2.18,1.5,2.23,0.724,0.924,2.33,0.78,1.83,1.29
TCATATAGGTAATAGAGGTGAAAGTCGGCATCTA,1.33,1.08,0.999,2.14,1.68,1.91,0.432,2.08,0.435
GCTGGCAGGCCATTTGGGTCACTCAATGACGGGC,1.88,0.91,1.54,-0.405,0.855,1.86,0.617,1,0.646
CCGACTGGGGCAGAAAGGATACCATACCATCCGG,0.0502,-0.104,0.264,-1.19,-0.344,-0.682,-0.741,-0.772,-0.566
TCTAGCAGGCCAGAGGGTCACTCAAGAGGTACGG,2.8,2.56,2.39,-0.167,2.61,1.54,-0.299,1.28,0.59
ATCGAAGGGTCGAGGTGAGTATAGAGAAAGGGAA,1.75,2.29,2.48,0.466,2.29,2.17,0.731,1.37,0.278
TCTATTAGTTGATTAGGGCAACCGCAACAGCGGA,0.671,0.648,0.445,0.932,0.721,0.679,0.272,0.526,0.125
GATAGCAGGCCATTTGGGTCACTCAATGACGGGC,1.92,1.22,1.5,0.215,0.841,1.87,0.437,1.07,0.542
TGAATGAGGTTATAAGATCAGCGAACGTTGCAAA,0.0466,1.48,1.05,0.409,1.9,1.61,-0.141,0.842,0.262
TCATATAGGTAAATGCTAGTTGAAAGTCCGATCT,-0.114,0.306,0.163,1.59,0.682,0.27,-0.299,1.07,0.45
CCTAGCAGGCCAGGGTCACTTAAGCATTTCGCTT,2.51,2.93,2.28,0.27,3.13,2.67,0.864,2.3,1.25
GCTCGGAGGACAAGGTCAGAGCATTGTCCGTAGA,3.1,3.37,3.72,0.0327,2.61,2.87,1.51,1.5,0.838
ACTATTAGTTGACTTAGGGAAACCGATACGACGC,-0.158,0.158,0.385,0.822,0.147,0.625,0.155,0.0698,0.262
GGAACGAGGGCAAGTTGATAGAAGAGTTTGATGG,1.5,1.55,2.06,2.22,0.775,1.2,0.164,0.975,1.7
TATACAGGGTCAAAGGCCAGCGTACGAATGTCGA,3.48,5.75,4.83,2.96,7.31,3.54,0.731,4.73,2.16
